Assay results reported in PubChem BioAssay AID651956 (Broad Institute, 2012).
Measured potencies and affinities stand elsewhere. Results filed as inconclusive are left out. Activity calls are given as the source filed them.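 How the source made its calls: active means in every test run, a fitted half-maximal concentration for signal decrease at or below twice the highest tested concentration; inconclusive means runs disagree, flat 30 to 70% decrease, or poor fit; inactive means the rest.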

Assay: miR-122 activators in hepatoma reporter cells, dose response, cell-based, Huh7 psiCHECK-miR122, Renilla luciferase, cherry-picked (AID 651956);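 further: Renilla luciferase from a miR-122 sensor reporter so lower signal means miR-122 activation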
Settings: 48 h; series mostly up to 35 µM

outcome, inactive:
CN1C(=O)c2cc(NC(=O)Nc3ccc(Cl)cc3)ccc2OC[C@@H]2O[C@@H](CC(=O)NCCN3CCCCC3)CC[C@H]21
COC(=O)C[C@@H]1CC[C@@H]2[C@@H](COc3ccc(NC(=O)Nc4cccc(C#N)c4)cc3C(=O)N2C)O1
Cc1onc(-c2ccccc2)c1C(=O)NCc1ccccn1
CC(C)CC#Cc1ccc2c(c1)O[C@H](CN(C)C(=O)c1cnccn1)[C@H](C)CN([C@H](C)CO)S2(=O)=O
CCOc1ccc(C(CCc2ccccc2)NC(=O)c2ccccc2F)cc1OCC (stereo not drawn)
COC(=O)C[C@@H]1CC[C@H]2[C@@H](COc3ccc(NC(=O)c4ccc(F)c(F)c4)cc3C(=O)N2C)O1
COCC(=O)Nc1ccc2c(c1)C(=O)N(C)[C@@H]1CC[C@H](CC(=O)NCc3ccccc3F)O[C@H]1CO2
COc1cccc(COc2cc3ccccc3nc2C)c1
COc1ccc(-c2oc3ncnc(NCCCN4CCOCC4)c3c2-c2ccc(OC)cc2)cc1
Cc1ccc(Nc2c(-c3ccccn3)nc3cc(C)ccn23)cc1
COc1ccccc1C#Cc1ccc2c(c1)O[C@H](CN(C)Cc1cccnc1)[C@H](C)CN([C@@H](C)CO)S2(=O)=O
C/C=C/c1ccc([C@H]2[C@@H](CO)N[C@@H]2CN(C(=O)c2ccccc2F)C(C)C)cc1
COc1cccc(C(=O)Nc2ccc3c(c2)C(=O)N(C)[C@@H]2CC[C@@H](CC(=O)NCc4ccc(F)cc4)O[C@@H]2CO3)c1
